Laboratory results: PubChem BioAssay (NCATS)
Records with an inconclusive call do not appear. The source made the active and inactive calls. Unless noted, calls follow the shape of the full dose curve.

Target: Alpha-galactosidase (Coffea arabica) (UniProt Q42656)
Assay: Counterscreen for Glucocerebrosidase Inhibitors: qHTS Assay for Coffee Bean alpha-Galactosidase at pH 4.5 (AID 957; active = well fitted curve in the direction sought with a large enough effect;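 also: plate controls were enzyme alone for no effect and no enzyme for full effect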)
Conditions: purified coffee bean alpha-galactosidase, fluorogenic substrate; series mostly up to 76.9 µM; activity change, negative = inhibition: at the top concentration
Outline: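 Coffee bean alpha-galactosidase 2 nM, substrate 4-MU-alpha-Gal 80 uM, pH 4.5 citrate/Tween-20, 20 min RT. Cpd titration 0.7 nM–77 uM. Stop pH 10, fluorescence 365/440 nm; Hill-equation AC50.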

Chain of Alpha-galactosidase (Coffea arabica) (Q42656 whole entry, looked up): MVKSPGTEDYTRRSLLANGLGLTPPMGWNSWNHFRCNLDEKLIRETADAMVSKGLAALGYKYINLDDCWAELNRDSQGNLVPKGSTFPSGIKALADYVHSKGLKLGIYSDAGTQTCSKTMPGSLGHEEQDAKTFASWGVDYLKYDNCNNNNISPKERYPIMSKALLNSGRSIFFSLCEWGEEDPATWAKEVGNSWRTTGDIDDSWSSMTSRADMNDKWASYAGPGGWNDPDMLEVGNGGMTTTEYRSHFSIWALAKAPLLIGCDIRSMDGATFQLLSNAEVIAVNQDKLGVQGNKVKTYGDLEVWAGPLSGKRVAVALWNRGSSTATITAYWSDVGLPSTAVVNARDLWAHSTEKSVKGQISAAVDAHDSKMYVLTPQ

Row | Structure (SMILES) | activity change, negative = inhibition
1 | Cc1cc(C)c(NC(=O)C[C@H](CC(=O)O)c2cccc3ccccc23)c(C(=O)N2CCC3(CCCC3)CC2)c1 | -1.34% (inactive)
2 | CCCCOC(=O)NS(=O)(=O)c1sc(CC(C)C)cc1-c1ccc(Cn2c(CC)nc3c(C)cc(C)nc32)cc1 | -2.49% (inactive)
3 | CCn1c(=O)c2[nH]c(-c3ccccc3)nc2n(CC)c1=O | -3.86% (inactive)

Tested on: not listed separately
Assay: Validation screen for inhibitors of Lassa infection (AID 463096); also: % is scaled to controls: 0 for no effect and ±100 for the full control effect
Conditions: Lassa virus infection, cell-based; series mostly up to 46.1 µM; activity change, negative = inhibition: at the top concentration

Row | Structure (SMILES) | activity change, negative = inhibition
4 | CNC(=O)[C@H]1O[C@@H](n2cnc3c(NCc4ccc(N)cc4)ncnc32)[C@H](O)[C@H]1O | -16.8% (inactive)
5 | Nc1ncnc2c1nc(Sc1ccc(Cl)cc1)n2[C@H]1O[C@@H]2COP(=O)(O)O[C@H]2[C@@H]1O | -14.1% (inactive)
6 | CNC(=O)[C@H]1O[C@@H](n2cnc3c(N)ncnc32)[C@H](O)[C@H]1O | -14% (inactive)
7 | CC(C)C1NC(=O)[C@H](CCCCN)NC(=O)[C@@H](Cc2c[nH]c3ccccc23)NC(=O)[C@H](Cc2ccc(O)cc2)NC(=O)[C@H](C)N(C)C(=O)[C@H](Cc2ccccc2)NC1=O (some centres not stated) | 44.8% (inactive)
8 | [N-]=[N+]=Nc1ccc(C(=O)CSC[C@H](NC(=O)CC[C@H](N)C(=O)O)C(=O)NCC(=O)O)cc1 | -15.9% (inactive)
9 | CC(N)=NCCCC(N)C(=O)O (configuration not stated) | 20.5% (inactive)
10 | CC[C@H](C)C(=O)O[C@H]1CCC=C2C=C[C@H](C)[C@H](CC[C@@H]3C[C@H](O)CC(=O)O3)C21 (some centres not stated) | 7.17% (inactive)
11 | CC(C)(C)NCC(O)COc1nsnc1N1CCOCC1 (configuration not stated) | 18.2% (inactive)
12 | Cc1cc(C)c(NC(=O)C[C@H](CC(=O)O)c2cccc3ccccc23)c(C(=O)N2CCC3(CCCC3)CC2)c1 | 1.89% (inactive)
13 | O=c1[nH]c(=O)n([C@H]2C[C@H](O)[C@@H](CO)O2)cc1/C=C/Br | 6.89% (inactive)
14 | CCCCCCCCCCCCC/C=C/[C@@H](O)[C@@H](N)CO | 1.93% (inactive)
15 | CN(C)CCCO[C@H]1C([C@H](O)CO)O[C@@H]2OC(C)(C)O[C@@H]21 (some centres not stated) | 47.5% (inactive)
16 | CC(=O)[C@@]1(O)CC[C@H]2C3CCC4=CC(=O)CC[C@]4(C)C3CC[C@@]21C (some centres not stated) | -7.86% (inactive)
17 | CN1CCc2cc(Cl)c(O)cc2C(c2ccccc2)C1 (configuration not stated) | -1.42% (inactive)
18 | C[C@]12C[C@H](O)C3[C@@H](CCC4=CC(=O)CC[C@@]43C)[C@@H]1CC[C@@H]2C(=O)CO (some centres not stated) | -17.1% (inactive)
19 | Nc1nc(Cl)nc2c1ncn2[C@@H]1O[C@H](CO)[C@H](O)[C@H]1O | -10.4% (inactive)
20 | NCC1OC(O[C@@H]2[C@H](O)[C@@H](OC3C(O)C(N)CC(N)C3OC3OC(CO)C(O)C(O)C3N)O[C@@H]2CO)C(N)C(O)C1O (some centres not stated) | -13.2% (inactive)

Row | Structure (SMILES) | activity change, negative = inhibition
21 | CN=C(N)NCCCC(N)C(=O)O (configuration not stated) | -11.1% (inactive)
22 | CSc1nc(N)c2ncn([C@@H]3O[C@H](COP(=O)(O)OP(=O)(O)O)[C@H](O)[C@H]3O)c2n1 | -5.7% (inactive)
23 | Cc1ccccc1N1CCN(S(=O)(=O)C[C@]23CCC(CC2NC(=O)[C@@H](N)CCS(C)(=O)=O)C3(C)C)CC1 (some centres not stated) | 15.3% (inactive)
24 | CCCCOC(=O)NS(=O)(=O)c1sc(CC(C)C)cc1-c1ccc(Cn2c(CC)nc3c(C)cc(C)nc32)cc1 | -40.4% (inactive)
25 | CC(=O)SC1CC2=CC(=O)CC[C@]2(C)C2CC[C@@]3(C)[C@@H](CC[C@@]34CCC(=O)O4)C12 (some centres not stated) | 8.69% (inactive)
26 | CSc1nc(N)c2ncn([C@@H]3O[C@H](COP(=O)(O)OP(=O)(O)OP(=O)(O)O)[C@H](O)[C@H]3O)c2n1 | -5.1% (inactive)
27 | COc1cc(=O)n(C)c2c(OCC(O)C(C)(C)O)cccc12 (configuration not stated) | 19% (inactive)
28 | Cc1cn([C@H]2C[C@@H](N=[N+]=[N-])[C@@H](CO)O2)c(=O)[nH]c1=O | 10.9% (inactive)
29 | NC(=S)NCCCC(N)C(=O)O (configuration not stated) | 3.27% (inactive)
30 | Nc1nc(Nc2ccccc2)nc2c1ncn2[C@@H]1O[C@H](CO)[C@H](O)[C@H]1O | 0.0139% (inactive)
31 | N#CC(Cc1ccc(O)c(O)c1)C(=O)N1CCc2ccccc21 (configuration not stated) | -21% (inactive)
32 | C#C[C@]1(O)CC[C@H]2C3CCC4=Cc5oncc5CC4(C)C3CCC21C (some centres not stated) | -18% (inactive)
33 | C[C@H]1CC2[C@@H]3CCC4=CC(=O)C=C[C@]4(C)[C@@]3(Cl)[C@@H](O)C[C@]2(C)[C@@]1(O)C(=O)CO (some centres not stated) | 12.8% (inactive)
34 | COc1ccc(CCNC[C@@H](O)c2ccc(O)cc2)cc1OC | -10.8% (inactive)
35 | NC(CCC(=O)NCS(=O)(=O)O)C(=O)O (configuration not stated) | 12.1% (inactive)
36 | Nc1ncnc2c1ncn2[C@@H]1O[C@H](COP(=O)(O)OP(=O)(O)OP(=O)(O)OP(=O)(O)OC[C@@H]2O[C@H](n3cnc4c(N)ncnc43)[C@@H](O)[C@@H]2O)[C@H](O)[C@H]1O | 22.1% (inactive)
37 | CCCCCCCCCCCCCCC/C=C/[C@@H](O)[C@H](NC(=O)CCCCCCCCCCCCC)OC (tested in a mixture with another compound) | 7.83% (inactive)
